Test results: PubChem BioAssay AID1063 (University of Pittsburgh Molecular Library Screening Center, 2008)
Among all 200,000 compounds or so, about 18,000 (9%) were called active. Cut-off read from the data, not from the text of the source: active = inhibition above about 50%; inactive = the rest. Many of the other results were omitted from the sample, so actives are more common in it than they were.

Assay: antileishmanial activity against promastigotes – primary screen (AID 1063);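 note: promastigotes grown with compound for 44 hours at 28 °C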
Conditions: Leishmania major promastigotes, resazurin fluorescence viability; at 10 µM; hits give high values

SMILES | inhibition
CC(C)(C)NC(=O)NC(=O)COC(=O)Cc1c(F)cccc1Cl | 2.42% (inactive)
CONc1nc2nonc2nc1NOC | -1.47% (inactive)
O=C(N/N=C1\CCSC1)c1cc(Cl)ccc1O | 3.97% (inactive)
O=C(NCCOCc1ccc(Cl)cc1)c1ncn[nH]1 | 24.4% (inactive)
CC(=O)c1cc(C#N)c(N2CC(C)OC(C)C2)nc1C (stereo not drawn) | -0.03% (inactive)
CC(=O)Cc1nsc(NC(=O)c2ccc(Cl)cc2Cl)n1 | -1.22% (inactive)
O=C(c1ccc(S(=O)(=O)N2CCOCC2)cc1)N1CCN(c2ccccc2)CC1 | -2.9% (inactive)
O=C(CSc1nnc(Nc2ccccc2)s1)Nc1cccnc1Cl | 66.3% (active)
O=C(N/N=C\c1ccc(Br)cc1)c1ccc(Cn2cccn2)o1 | 1.72% (inactive)
CCc1ccc(-c2nn(-c3ccccc3)cc2CSC(=N)N)cc1 | 100% (active)
COc1cccc(CC2(CO)CCCN(Cc3nc(-c4cccs4)oc3C)C2)c1 (stereo not drawn) | 2.57% (inactive)
Cc1n[nH]c(=O)n1-c1ccc(C(C)C)cc1 | -3.84% (inactive)
O=C(CSc1ncn[nH]1)NCc1ccc2c(c1)OCO2 | -2.48% (inactive)
COc1ccccc1C(c1nnnn1C(C)(C)C)N1CCN(Cc2ccccc2)CC1 (stereo not drawn) | 17.2% (inactive)
C=CCNc1nnc(SCC(=O)N2CCCCC2)c2ccccc12 | 54.3% (active)
Cc1cc(C)cc(C(=O)N(CCc2ccccc2)C2=CC3CCC(C2)N3C)c1 (stereo not drawn) | 3.61% (inactive)
CCc1nnc(NS(=O)(=O)c2ccc(NC(=S)NC(=O)c3cccs3)cc2)s1 | -1.21% (inactive)
CC(C)NC(=S)Nc1cccc2cnccc12 | -1.24% (inactive)
CCCc1nnc(SCC(=O)N2C(C)CCCC2C)n1CC (stereo not drawn) | -8.2% (inactive)
CCOC(=O)c1sc2nc(C)nc(Nc3ccc(OC)c(OC)c3)c2c1C | -0.22% (inactive)
O=C(COc1ccc([N+](=O)[O-])cc1)Nc1ccc(N2CCCC2)cc1 | 86.2% (active)

SMILES | inhibition
Cc1cccc(-n2c(C)cc(/C=N/NC(N)=S)c2C)c1 | 79.6% (active)
CC1CCCCC1NC(=O)CN1CCC(O)(c2ccc3c(c2)OCO3)CC1 (stereo not drawn) | 30.1% (inactive)
CC(=O)NC1=NN(C(C)=O)C(C)(c2ccc(C)cc2)S1 (stereo not drawn) | 63.1% (active)
COc1ccc(CNC(=O)C2CCN(S(C)(=O)=O)CC2)cc1 | 7.6% (inactive)
COCCNC(=O)CN(C(=O)CCC(=O)Nc1cc(C)on1)c1ccc(C)cc1C | 2.39% (inactive)
Cc1ccccc1OCc1nnc(SCC(=O)N2c3ccccc3Sc3ccc(Cl)cc32)o1 | 11.3% (inactive)
CCOCCCNCc1ccc(OCc2ccc(F)cc2)c(OC)c1 | 97.1% (active)
CN1/C(=C\C(=O)c2oc3ccccc3c2N)C(C)(C)c2ccccc21 | 5.73% (inactive)
COc1ccc(N2CCN(C(c3cc4ccc(C)cc4[nH]c3=O)c3nnnn3C3CCCC3)CC2)cc1 (stereo not drawn) | 75.4% (active)
O=C(NCCc1ccccc1)C1CCN(S(=O)(=O)c2ccc(Br)s2)CC1 | -1.73% (inactive)
CCc1nc(C)cn1S(=O)(=O)c1cc(OC)c(C)cc1C | 67.1% (active)
COC(=O)c1ccc(NC(=S)Nc2cccc(C)n2)cc1 | 1.93% (inactive)
CCSC1=NCCN1C(=O)c1ccc(S(=O)(=O)N(CC)CC)cc1 | 2.69% (inactive)
Cc1noc(C)c1CSCC(=O)Nc1nc2ccc(Oc3ccccc3)cc2s1 | 2.23% (inactive)
COc1ccc(-n2c(C)cc(C(=O)CN3C(=O)NC4(CCc5ccccc54)C3=O)c2C)cc1 (stereo not drawn) | 98.6% (active)
O=C(C1CCN(S(=O)(=O)Cc2ccccc2)CC1)N1CCCc2ccccc21 | 24.6% (inactive)
CCOC(=O)C1CCN(S(=O)(=O)c2cc(F)ccc2OC)CC1 | 6.21% (inactive)
O=C(NCc1ccco1)c1cccn2c(=O)c3c4c(sc3nc12)CCCC4 | -1.47% (inactive)
C/C(Cn1nnc2ccccc21)=N\OC(=O)c1cc(F)c(F)cc1Cl | 2.7% (inactive)
C[C@@H](C(=O)N1CCNCC1)n1cc(CCC(=O)O)nn1 | -3.38% (inactive)
S=c1[nH]nc(-c2ccccc2)n1/N=C/c1c[nH]c2ccccc12 | 54.7% (active)

SMILES | inhibition
COc1ccc(-c2cc(C)nc3nc(N)nn23)cc1 | 0.56% (inactive)
Cc1c(C(N)=O)sc2ncn(CCOc3ccccc3)c(=O)c12 | 15.6% (inactive)
Cc1ccc(NC(=O)Nc2cccc(C(F)(F)F)c2)nc1 | 11% (inactive)
C/C(=N/OC(=O)c1c(-c2c(F)cccc2Cl)noc1C)c1cnccn1 | 0.04% (inactive)
Cc1cccc(NC(=S)NCCN(C2CCCCC2)C2CCCC2)c1 | 37.4% (inactive)
CC(=O)Nc1ccc(NC(=O)C(C)n2c3ccccc3c3nc(=O)cc(C)n32)cc1 (stereo not drawn) | 2.66% (inactive)
CN(C)C(CNC(=O)c1cccc(C#N)c1)c1ccco1 (stereo not drawn) | 3.86% (inactive)
C=CCn1c(CNC(=O)c2ccco2)nnc1SCC(=O)c1ccc(OC)cc1 | -7.42% (inactive)
Cc1ccccc1-n1cc(CNC(=O)CC2C(=O)NCCN2C/C=C/c2ccccc2)cn1 (stereo not drawn) | -1.38% (inactive)
O=C(COc1ccc(Br)cc1F)NC1CCN(Cc2ccccc2)CC1 | 93.2% (active)
Oc1oc(-c2ccccc2Br)nc1/C=N/c1ccccn1 | -5.62% (inactive)
CSc1ccccc1NC(=O)CN(C)CC(=O)Nc1ccc(Cl)cc1[N+](=O)[O-] | 12% (inactive)
CN(C)C=NC(=O)c1cccn1-c1ncc(C(F)(F)F)cc1Cl | -3.59% (inactive)
CCCCC(NC(=O)c1cccc(Br)c1)C(=O)O (stereo not drawn) | 21.1% (inactive)
CC(=O)/C(=N\Nc1ccc(Cl)cc1Cl)Sc1cccc2cccnc12 | 96.8% (active)
CCN(CCCCOC(=O)c1ccc(OC)c(OC)c1)C(C)Cc1ccc(OC)cc1 (stereo not drawn) | 100% (active)
Cc1ccc(C(=O)NC(=S)NCc2cccnc2)cc1 | 2.7% (inactive)
OC(COc1ccc2ccccc2c1)Cn1cncn1 (stereo not drawn) | -2.08% (inactive)
Cc1ccc(S(=O)(=O)c2ccc(Oc3ccccc3)cc2)cc1 | -3.38% (inactive)
CCN(C(=O)Cc1nc(N)n[nH]1)C1(C(=O)Nc2ccccc2)CCCCC1 | -8.2% (inactive)
Cn1c(=O)n(C)c(=O)n(CC(=O)N2CCCCC2)c1=O | -4.15% (inactive)
